Reference: PubChem BioAssay AID1159580 (chemical genetic matrix, 2015)
Among all 5,500 compounds or so, about 2,000 (36%) were called active. Not shown: some 18% with an inconclusive outcome. Rule as the data show it: active = normalized growth mostly below about 0.91 (no sharp cut-off); inconclusive = no clear call, values can overlap the other calls; inactive = mostly above about 0.92. Some of the results follow.

Assay: chemical genetic growth profiling, strain panel (AID 1159580);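 also: tested at 20 µM; growth read once vehicle control cultures reached saturation at 30 °C; 1 = growth at the plate median or of vehicle wells; lower values mean less growth of the strain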
Conditions: growth OD

Measured: normalized growth

Nc1c2c(nc3ccccc13)CCCC2O (stereo not drawn)
inactive: S. cerevisiae deletion strains, locus YJR066W, strain TOR1, hits give low values 0.916 | S. cerevisiae deletion strains, locus YJR075W, strain HOC1, hits give low values 0.987 | S. cerevisiae deletion strains, locus YKL009W, strain mrt4, hits give low values 0.976 | S. cerevisiae deletion strains, locus YKL068W, hits give low values 0.987 | S. cerevisiae deletion strains, locus YKL085W, strain MDH1 (second series), hits give low values 0.991 | S. cerevisiae deletion strains, locus YKL085W, strain MDH1, hits give low values 0.991 | S. cerevisiae deletion strains, locus YKL160W, strain elf1, hits give low values 1.01 | S. cerevisiae deletion strains, locus YKL190W, strain CNB1, hits give low values 1.01 | S. cerevisiae deletion strains, locus YKR001C, strain vps1, hits give low values 0.989 | S. cerevisiae deletion strains, locus YKR026C, strain gcn3, hits give low values 1.01 | S. cerevisiae deletion strains, locus YKR091W, strain srl3, hits give low values 0.998 | S. cerevisiae deletion strains, locus YLL001W, strain dnm1, hits give low values 0.983 | S. cerevisiae deletion strains, locus YLL026W, hits give low values 0.996 | S. cerevisiae deletion strains, locus YLL041C, strain sdh2, hits give low values 1.02 | S. cerevisiae deletion strains, locus YLR027C, strain aat2, hits give low values 1.01 | S. cerevisiae deletion strains, locus YLR039C, strain RIC1, hits give low values 1.01 | S. cerevisiae deletion strains, locus YLR058C, strain SHM2, hits give low values 1.01 | S. cerevisiae deletion strains, locus YLR102C, strain apc9, hits give low values 0.984 | S. cerevisiae deletion strains, locus YLR113W, strain HOG1, hits give low values 1.03 | S. cerevisiae deletion strains, locus YLR221C, strain rsa3, hits give low values 1.02 | S. cerevisiae deletion strains, locus YLR258W, strain gsy2, hits give low values 0.996 | S. cerevisiae deletion strains, locus YLR262C, strain YPT6 (second series), hits give low values 1.01 | S. cerevisiae deletion strains, locus YLR262C, strain YPT6, hits give low values 0.963 | S. cerevisiae deletion strains, locus YLR268W, strain sec22, hits give low values 0.966 | S. cerevisiae deletion strains, locus YLR320W, strain mms22, hits give low values 1.01 | S. cerevisiae deletion strains, locus YLR330W, strain CHS5, hits give low values 0.989 | S. cerevisiae deletion strains, locus YLR342W, strain FKS1 (second series), hits give low values 1.01 | S. cerevisiae deletion strains, locus YLR342W, strain FKS1, hits give low values 1.01 | S. cerevisiae deletion strains, locus YLR357W, strain rsc2, hits give low values 0.975 | S. cerevisiae deletion strains, locus YLR370C, strain arc18, hits give low values 1 | S. cerevisiae deletion strains, locus YLR371W, strain rom2, hits give low values 0.98 | S. cerevisiae deletion strains, locus YLR384C, strain iki3, hits give low values 1 | S. cerevisiae deletion strains, locus YLR418C, strain cdc73, hits give low values 1.02 | S. cerevisiae deletion strains, locus YML016C, strain PPZ1, hits give low values 1.01 | S. cerevisiae deletion strains, locus YML032C, strain rad52, hits give low values 0.99 | S. cerevisiae deletion strains, locus YML120C, strain ndi1, hits give low values 1.03 | S. cerevisiae deletion strains, locus YML124C, strain tub3, hits give low values 0.998 | S. cerevisiae deletion strains, locus YMR058W, strain fet3, hits give low values 1.02 | S. cerevisiae deletion strains, locus YMR078C, strain ctf18, hits give low values 0.993 | S. cerevisiae deletion strains, locus YMR125W, strain sto1, hits give low values 0.997 | S. cerevisiae deletion strains, locus YMR129W, hits give low values 0.999 | S. cerevisiae deletion strains, locus YMR205C, strain PFK2, hits give low values 0.996 | S. cerevisiae deletion strains, locus YMR223W, strain ubp8, hits give low values 0.987 | S. cerevisiae deletion strains, locus YMR231W, strain pep5, hits give low values 0.999 | S. cerevisiae deletion strains, locus YMR307W, strain GAS1, hits give low values 1.08 | S. cerevisiae deletion strains, locus YNL067W, strain RPL9B, hits give low values 1.01 | S. cerevisiae deletion strains, locus YNL071W, strain lat1, hits give low values 1.01 | S. cerevisiae deletion strains, locus YNL128W, strain TEP1, hits give low values 1.02 | S. cerevisiae deletion strains, locus YNL175C, strain NOP13, hits give low values 1 | S. cerevisiae deletion strains, locus YNL183C, strain NPR1, hits give low values 0.912 | S. cerevisiae deletion strains, locus YNL197C, strain WHI3, hits give low values 0.968 | S. cerevisiae deletion strains, locus YNL209W, strain ssb2, hits give low values 1.01 | S. cerevisiae deletion strains, locus YNL224C, strain SQS1, hits give low values 1 | S. cerevisiae deletion strains, locus YNL233W, strain BNI4, hits give low values 1.03 | S. cerevisiae deletion strains, locus YNL248C, strain rpa49, hits give low values 0.992 | S. cerevisiae deletion strains, locus YNL250W, strain rad50, hits give low values 1.01 | S. cerevisiae deletion strains, locus YNL271C, strain bni1, hits give low values 0.981 | S. cerevisiae deletion strains, locus YNL298W, strain CLA4, hits give low values 0.988 | S. cerevisiae deletion strains, locus YNL307C, strain MCK1, hits give low values 0.993 | S. cerevisiae deletion strains, locus YNL322C, strain KRE1 (second series), hits give low values 1.01 | S. cerevisiae deletion strains, locus YNR049C, strain mso1, hits give low values 1.01 | S. cerevisiae deletion strains, locus YNR052C, strain pop2, hits give low values 0.966 | S. cerevisiae deletion strains, locus YOL006C, strain TOP1, hits give low values 1.13 | S. cerevisiae deletion strains, locus YOL012C, strain htz1 0.815 | S. cerevisiae deletion strains, locus YOL147C, strain pex11, hits give low values 0.999 | S. cerevisiae deletion strains, locus YOR001W, strain rrp6, hits give low values 1.03 | S. cerevisiae deletion strains, locus YOR061W, strain CKA2, hits give low values 1.01 | S. cerevisiae deletion strains, locus YOR069W, strain VPS5, hits give low values 1 | S. cerevisiae deletion strains, locus YOR070C, strain gyp1, hits give low values 1.01 | S. cerevisiae deletion strains, locus YOR080W, strain dia2, hits give low values 0.996 | S. cerevisiae deletion strains, locus YOR083W, strain WHI5 (second series), hits give low values 0.986 | S. cerevisiae deletion strains, locus YOR083W, strain WHI5, hits give low values 1.01 | S. cerevisiae deletion strains, locus YOR106W, strain vam3, hits give low values 1 | S. cerevisiae deletion strains, locus YOR136W, strain idh2, hits give low values 0.997 | S. cerevisiae deletion strains, locus YOR144C, strain elg1, hits give low values 0.999 | S. cerevisiae deletion strains, locus YOR184W, strain ser1, hits give low values 0.988 | S. cerevisiae deletion strains, locus YOR231W, strain MKK1, hits give low values 0.977 | S. cerevisiae deletion strains, locus YOR265W, strain rbl2, hits give low values 1 | S. cerevisiae deletion strains, locus YOR270C, strain vph1, hits give low values 1.02 | S. cerevisiae deletion strains, locus YOR290C, strain snf2, hits give low values 0.974 | S. cerevisiae deletion strains, locus YOR316C, strain cot1, hits give low values 0.977 | S. cerevisiae deletion strains, locus YPL051W, strain arl3, hits give low values 1.01 | S. cerevisiae deletion strains, locus YPL055C, strain LGE1, hits give low values 1.06 | S. cerevisiae deletion strains, locus YPL078C, strain atp4, hits give low values 1.01 | S. cerevisiae deletion strains, locus YPL106C, strain sse1, hits give low values 1.01 | S. cerevisiae deletion strains, locus YPL240C, strain hsp82, hits give low values 1.01 | S. cerevisiae deletion strains, locus YPL256C, strain CLN2, hits give low values 0.962 | S. cerevisiae deletion strains, locus YPR119W, strain clb2, hits give low values 0.976 | S. cerevisiae deletion strains, locus YPR141C, strain kar3, hits give low values 0.982 | S. cerevisiae deletion strains, locus YPR163C, strain tif3, hits give low values 0.973 | S. cerevisiae deletion strains, locus YPR167C, strain met16, hits give low values 0.984 | S. cerevisiae deletion strains, strain wtn01, hits give low values 0.993 | S. cerevisiae strains, strain wild type, hits give low values 1.02
